From PubChem BioAssay
Most compounds without a hit are left out; they make up all but 7.1% or so of the library.
PINK1 expr mod: modulators of PINK1 expression. AID 624263. PINK1 immunofluorescence, high-content cytometry, 24 h. Potency, µM (doses to about 76.6 µM), inactives show at the highest dose activation (PINK1 increase), hits mostly activators. hit rate 0.2% among 410,000; active = well fitted activation curve with a large enough effect; inconclusive = small, poorly fitted or top-dose-only effect; cell line not stated here; also: potency is read from the fitted curve at half-maximal effect; % of control where 0% means no effect; nearly all actives have a fitted effect of over 65% in size
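Stable cell line treated 24 h with compounds at 5 concentrations (CCCP controls), then fixed and immunostained for PINK1 plus nuclear and cell stains; PINK1 immunofluorescence quantified by laser-scanning microplate cytometry.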
S2 tox: cell viability loss in ATXN counter-screen; S2 cells (HEK-293 line with an ATXN2-luciferase reporter) viability, CellTiter-Fluor protease fluorescence, 24 h; Potency, µM (series often up to 56.7 µM), most hits filed as cytotoxic; hit rate 0.49% among 400,000; AID 651635; also: potency is read from the fitted curve at half-maximal effect; nearly all actives have a fitted effect of over 40% in size
IL1B secr inh: inflammasome signaling inhibition, IL-1 beta readout; THP-1 LPS/ATP IL-1B secretion, AlphaLISA, 16 h; stronger effect = lower value; activity change, % at 57.5 µM; hit rate 4.7% among 360,000; in the data active = activity change below about -50%; inconclusive = mostly about -30% to -49%; also: % is scaled to controls: 0 for no effect and ±100 for the full control effect
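THP-1 cells pretreated 1 hr with compounds (up to 57.5 uM final), then stimulated with LPS (250 ng/mL final) plus ATP (1.25 mM final); secreted IL-1B measured by AlphaLISA after 16 hr, decreased signal indicating inhibition.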
SW480 rerep: DNA re-replication induction in SW480 cells | SW480 DNA re-replication, Hoechst DNA content imaging, 48 h | Potency, µM (doses to about 46.1 µM), without a hit: top-dose re-replication activation, hits mostly activators | hit rate 1.8% among 340,000; also: potency is read from the fitted curve at half-maximal effect; % of control where 0% means no effect; nearly all actives have a fitted effect of over 55% in size
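Treated cells incubate 48 hr (37 C, 5% CO2), are stained 40 min with Hoechst, and nuclear fluorescence is enumerated; a rise in nuclei with high DNA signal marks re-replication.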
ATXN2 expr inh: reduces ATXN2 reporter expression in HEK-293 cells; HEK-293 ATXN2-luciferase reporter, luminescence, 24 h; Potency, µM (series often up to 57 µM), inactives show at the top dose activity change, negative = inhibition, usual class: inhibitors; hit rate 0.72% among 360,000; AID 1745845; also: potency is read from the fitted curve at half-maximal effect; % is scaled to controls: 0 for no effect and ±100 for the full control effect; nearly all actives have a fitted effect of over 55% in size
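qHTS (up to 57 uM final) was run with 24 h compound exposure of reporter cells at 37 °C. Each well was multiplexed: SteadyGlo luminescence measured ATXN2-luciferase expression after a fluorogenic Gly-Phe-AFC viability readout (25 uM final).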
MCF10A rereplic: DNA re-replication induction in MCF 10a cells; hit rate 2.9% among 350,000; Potency, µM (series often up to 46.1 µM), without a hit: at the top dose activity, positive = re-replication, actives largely listed as activators; MCF 10A DNA re-replication, Hoechst nuclear intensity, 48 h; also: potency is read from the fitted curve at half-maximal effect; % of control where 0% means no effect; nearly all actives have a fitted effect of over 50% in size
* hit, by the source's call; i = inactive; ? = inconclusive; nt = not tested or not shown; [ ] = another dose, or the depositor's remark. Unless noted, calls follow the shape of the dose curve; as a rule, active = well fitted curve in the direction sought with a large enough effect; inconclusive = small, poorly fitted or top-dose-only effect, or another doubt; inactive = no such curve, though single readings can be large; an effect the other way counts as inactive or inconclusive.

SMILES	PINK1 expr mod	S2 tox	IL1B secr inh	SW480 rerep	ATXN2 expr inh	MCF10A rereplic
O=C(CSc1nnnn1-c1ccccc1)N1CCc2ccccc21	2%[38.3 µM]	i	18	4%	1%	2%
Cc1cccc(N2CC(C(=O)Nc3ccc(S(=O)(=O)N4CCCCC4)cc3)CC2=O)c1C (centres undefined)	6%	i	?	8%	-9%	13µM*
COc1ccc(N(C)S(=O)(=O)c2cccc(C(=O)Nc3nc4ccccc4[nH]3)c2)cc1	1%	?	?	?	-29%	?
CC(/C=C/c1ccccc1)=N\Nc1nc(C)cc(C)n1	0%	?	9	?	22%	-40%
Cc1ccc(C)n1-c1ccc(-c2ccnc(N)n2)cc1	0%	i	-83*	?	2%	?
CCOc1ccccc1NC(=O)Cn1c(=O)n(-c2ccc(Cl)cc2)c(=O)c2oc3ccccc3c21	0%	nt	nt	nt	nt	nt
CCOc1ccccc1CNC(=O)c1cc2oc3ccccc3c2n1C	30%	i	-29	26%	80%	15µM*
O=C(CNc1ccc2c(c1)OCO2)N/N=C\c1cn(Cc2ccccc2)c2ccccc12	10%	i	-6	-9%	-20%	15%
c1ccc2c(c1)oc1c(NCCN3CCOCC3)ncnc12	3%[38.3 µM]	i	-5	1%	9%	-11%
CC(C)CN(C(=O)COC(=O)c1ccc2c(c1)OCO2)c1c(N)n(Cc2ccccc2)c(=O)[nH]c1=O	6%	i	-55*	0%	-18%	9%
O=C(Nc1cccc(S(=O)(=O)C(F)F)c1)c1ccc(S(=O)(=O)N2CCCC2)cc1	0%	?	-88*	?	?	?
Cc1ccc(CNC(=O)c2nn(C)c(C)c2[N+](=O)[O-])cc1	2%	i	0	0.52µM*	-6%	-72%
COc1cc(S(=O)(=O)NCCOC23CC4CC(CC(C4)C2)C3)c(OC)cc1Cl	7%	i	-55*	-8%	-19%	?
CCCCC(=O)Nc1ccc(C(=O)c2ccccc2)cc1	-1%	i	-60*	-6%	30%	6%
O=C(Nc1ccc2nc(-c3ccccc3)[nH]c2c1)c1cccs1	1%[38.3 µM]	i	-65*	8%	29%	4%
Cc1c(CCC(=O)NCCCn2ccnc2)c(=O)oc2c(C)c3occ(C(C)(C)C)c3cc12	-1%	?	-97*	21µM*	?	?
Cc1cccc(COCC(Cc2ccccc2)N2CCN(C(=O)c3ccc(Cl)c(Cl)c3)CCC2=O)c1 (centres undefined)	4%	?	-74*	?	?	?
CCOC(=O)c1cnc2c(C)cc(C)cc2c1NCCN1CCOCC1	2%	i	nt	nt	?	nt
O=C1C=CCC(/C=C/c2ccccc2)O1 (centres undefined)	-2%	?	-103*	16µM*	5µM*	15µM*
CCn1c(SC)nc2c([nH]c3ccccc32)c1=O	0%	nt	nt	nt	nt	nt
CC1CCCCC1NC(=O)COC(=O)c1ccc2c(c1Cl)C(=O)c1ccccc1C2=O (centres undefined)	2%	i	19	-2%	8%	?
Cc1cc(C)cc(N/C(N)=N/c2nc(C)cc(C)n2)c1	22%	i	-102*	?	-19%	?
COc1ccc(OCC(O)Cn2c(=N)n(Cc3ccccc3)c3ccccc32)cc1 (centres undefined)	28%[38.3 µM]	nt	-97*	?	?	?
CCOC(=O)c1c(NC(=O)CN2C(=O)NC(C)(c3ccccc3)C2=O)sc(C)c1C (centres undefined)	-2%	i	-2	?	-22%	10µM*
COc1cc(/C=C/C2=NNC(=O)CC2)cc(OC)c1OC	0%	i	-7	2%	24%	4%
SMILES	PINK1 expr mod	S2 tox	IL1B secr inh	SW480 rerep	ATXN2 expr inh	MCF10A rereplic
C(=N/Nc1nc(-c2ccccc2)cc(-c2ccccc2)n1)/c1cccnc1	-4%	i	-53*	-8%	72%	?
O=C(NC1CCN(S(=O)(=O)c2cccc([N+](=O)[O-])c2)CC1)C1CCCCC1	0%	i	16	?	-1%	-7%
CC(C)CCNC(=O)c1ccc2c(c1)N(Cc1cccc(Cl)c1)C(=O)c1ccccc1S2	0%	nt	nt	nt	nt	nt
CCOC(=O)c1cnc(Nc2nc3ccccc3o2)nc1CSc1nnc(C)s1	-5%	i	31	0.65µM*	-7%	?
CCN1CC=C2C(C#N)=C(N)C(C#N)(C#N)[C@H](c3cccc(OC)c3OC)[C@H]2C1	?	i	-1	-1%	10%	-7%
NS(=O)(=O)c1ccc(NC(=O)c2cnn3c2NC(=C2CC2)C=C3C(F)F)cc1	1%	nt	nt	nt	nt	nt
Cc1ccc(-c2cc(C(=O)N/N=C/c3c(C)nn(-c4ccccc4)c3C)n[nH]2)s1	-2%	?	-4	1.3µM*	nt	?
COc1ccc(C(=O)CCNc2cccc(Cl)c2)cc1	10%	i	-14	0%	37%	-6%
CCNc1ccc(-c2nc(-c3ccncc3)no2)cc1[N+](=O)[O-]	14µM*	i	nt	nt	18%	nt
COc1cc(/C=N/NC(=O)c2ccc3nc[nH]c3c2)cc(OC)c1OC(C)=O	1%	i	-10	nt	nt	nt
O=C1/C(=C\c2cccnc2)SC(=S)N1C1CCS(=O)(=O)C1 (centres undefined)	-1%[38.3 µM]	?	-79*	?	?	15µM*
COc1cc(OC)c(CN2CCOc3ccc(CN4CCC(O)CC4)cc3C2)c(OC)c1	0%	?	nt	nt	nt	nt
Cc1cc(=O)[nH]c(NN=Cc2cc(Br)ccc2O)n1	-6%	?	?	?	?	?
O=C(N/N=C/c1c(O)ccc2ccccc12)c1ccc(CO)nc1	?	i	114	?	4µM*	?
Cc1ccc([N+](=O)[O-])cc1NC(=O)CN(c1ccccc1)S(=O)(=O)N(C)C	0%	i	nt	nt	7%	nt
COC(=O)c1ccccc1-c1cc(C)cc2c1OC(CNC(=O)c1cc(C)n(C)n1)C2 (centres undefined)	0%	i	nt	nt	nt	nt
COc1ccc(-c2c(-c3ccccc3OC)oc3ccccc23)cn1	15%	i	16	-4%	2%	16µM*
Cc1ccc(OCC(=O)Nc2ccc(N3CCN(C(=O)c4ccco4)CC3)cc2)cc1	0%	i	-59*	-4%	-25%	26%
CCOC(=O)c1cc(-c2ccccc2)n(CCC(=O)NCCc2ccccc2)c1C	1%	nt	nt	nt	nt	nt
OC1CCCN(c2c3c(nc4cc(-c5cccc(Cl)c5)nn24)CCC3)C1 (centres undefined)	nt	i	-102*	6%	13%	-5%
CSc1ccccc1OCc1cc(C(=O)NC(C)Cc2cccc(C)n2)no1 (centres undefined)	3%	i	-57*	-1%	10%	30%
